Experimental data: the supplement of paper PMC12669032
Values without a mark were called inactive.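 How the source made its calls: active = AUC reduced over 20% with Padj below 0.05 in at least 2 of 3 replicates; inactive = otherwise.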

Key:
Assay in all cases: growth AUC relative to DMSO control (median of replicates) (fraction); higher = more growth (less inhibition), active = hit call of the paper
Details in all cases: 20 µM; 24 h
Akkermansia muciniphila = test system: Akkermansia muciniphila
Summary of the method: (§1)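 OD600 was recorded every hour for 24 h in anaerobic monocultures of gut bacteria kept at 37 °C in mGAM, seeded at OD600 0.05 and given 20 µM compound in 1% DMSO. The area under each growth curve was scaled to the plate median of solvent-only wells, or to row and column medians for the industrial chemical plate. Before this step, the minimum OD was set to 0. Reported values are medians of three biological replicates run on separate days.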

Bacteroides caccae = test system: Bacteroides caccae
Summary of the method: as §1

Bacteroides clarus = test system: Bacteroides clarus
Summary of the method: as §1

Bacteroides dorei = test system: Bacteroides dorei
Summary of the method: as §1

Bacteroides stercoris = test system: Bacteroides stercoris
Summary of the method: as §1

[1] = test system: Bacteroides thetaiotaomicron
Summary of the method: as §1

Bacteroides uniformis = test system: Bacteroides uniformis
Summary of the method: as §1

[2] = test system: Bifidobacterium longum subsp. longum
Summary of the method: as §1

Clostridium difficile = test system: Clostridium difficile
Summary of the method: as §1

Collinsella aerofaciens = test system: Collinsella aerofaciens
Summary of the method: as §1

Coprococcus comes = test system: Coprococcus comes
Summary of the method: as §1

Escherichia coli ED1a = test system: Escherichia coli ED1a
Summary of the method: as §1

Escherichia coli IAI1 = test system: Escherichia coli IAI1
Summary of the method: as §1

Eubacterium rectale = test system: Eubacterium rectale
Summary of the method: as §1

[3] = test system: Fusobacterium nucleatum subsp. animalis
Summary of the method: as §1

Lactobacillus gasseri = test system: Lactobacillus gasseri
Summary of the method: as §1

Lactobacillus paracasei = test system: Lactobacillus paracasei
Summary of the method: as §1

Odoribacter splanchnicus = test system: Odoribacter splanchnicus
Summary of the method: as §1

[4] = test system: Parabacteroides distasonis
Summary of the method: as §1

Parabacteroides merdae = test system: Parabacteroides merdae
Summary of the method: as §1

SMILES	growth AUC (Akkermansia muciniphila)	growth AUC (Bacteroides caccae)	growth AUC (Bacteroides clarus)	growth AUC (Bacteroides dorei)	growth AUC (Bacteroides stercoris)	growth AUC [1]	growth AUC (Bacteroides uniformis)	growth AUC [2]	growth AUC (Clostridium difficile)	growth AUC (Collinsella aerofaciens)	growth AUC (Coprococcus comes)	growth AUC (Escherichia coli ED1a)	growth AUC (Escherichia coli IAI1)	growth AUC (Eubacterium rectale)	growth AUC [3]	growth AUC (Lactobacillus gasseri)	growth AUC (Lactobacillus paracasei)	growth AUC (Odoribacter splanchnicus)	growth AUC [4]	growth AUC (Parabacteroides merdae)
COCC(=O)N(c1c(C)cccc1C)N1CCOC1=O	0.966	0.969	0.945	1	0.978	0.99	1	0.963	0.983	0.997	0.939	0.975	1.02	0.964	0.882	0.914	0.953	0.984	1.03	1.01
CC(CCl)OP(=O)(OC(C)CCl)OC(C)CCl (mixture of isomers)	1.14	1	0.998	0.973	0.994	1	0.958	1.05	1.02	0.951	0.999	0.973	0.984	1.08	1.08	0.851	1.01	1.01	0.94	0.976
N#Cc1nn(-c2c(Cl)cc(C(F)(F)F)cc2Cl)c(N)c1C(F)(F)F	1.08	0.898	0.741 (active)	0.773	0.626	1.01	0.97	0.858	0.609 (active)	0.967	0.885	0.986	0.978	1.01	0.842	0.801	0.927	0.696	0.791 (active)	0.834
CNC(=O)Oc1cccc2ccccc12	1.08	0.993	1.01	0.991	1.02	0.998	1.03	1.03	1.01	0.987	1.03	1.01	0.982	1.05	1.03	0.907	1.1	1.05	0.944	1
O=C1CCc2cccc3c2N1CC3	1.04	0.874	0.964	0.974	1.14	0.883	0.98	1.03	1.03	0.954	1.03	1	0.966	1.06	1.08	0.889	0.983	1.04	1.03	0.971
OC(Cn1cncn1)(c1ccc(F)cc1)c1ccccc1F (stereo not given)	0.876	0.976	0.971	0.988	1	0.98	0.999	1.21	1	0.985	0.975	1.04	0.98	0.958	1.02	0.962	0.909	0.979	1.01	0.995
CC(Oc1ccc(Oc2ncc(C(F)(F)F)cc2Cl)cc1)C(=O)O (stereo not given)	1.02	0.974	0.957	0.954	0.979	0.975	0.943	0.93	1.01	0.967	0.99	1.02	0.987	0.977	1.01	0.922	0.876	1.04	0.978	0.976
CCN(CC)c1nc(C)cc(OP(=S)(OC)OC)n1	0.948	0.979	0.974	1	0.927	0.945	0.976	0.967	1.02	0.989	0.982	1.03	0.978	1.06	0.996	0.984	0.982	0.966	0.813	0.962
CCNc1nc(NC(C)C(C)C)nc(SC)n1 (stereo not given)	0.961	1.01	0.962	1	1.04	0.915	0.972	0.965	1	1.05	0.977	0.979	0.991	0.89	0.997	1.06	0.81	0.954	1.04	0.992
COP(=S)(NC(C)C)Oc1ccc(C)cc1[N+](=O)[O-] (stereo not given)	0.926	0.974	0.977	0.982	1.09	0.964	0.956	1.04	1.08	1.05	1.03	0.997	0.996	0.933	1.06	1.03	1.06	0.998	0.972	0.973
CC1(C)OC(c2ccco2)CN1C(=O)C(Cl)Cl (stereo not given)	0.918	1	0.942	1	1.03	0.992	1.02	1.03	0.956	1.02	1.03	1.01	0.994	0.803	0.934	1.07	0.976	1.05	0.99	0.968
COC(=O)NS(=O)(=O)c1ccc(N)cc1	1	0.901	0.995	0.916	0.959	0.948	0.867	1.03	0.913	0.876	1.01	0.972	0.975	1.28	0.939	0.848	0.903	1.1	1.08	0.774 (active)
COC(=O)C(C)(Cl)Cl	0.86	0.984	1.01	1.02	1	1.04	0.968	1.02	1.01	1.01	0.987	0.977	1.02	0.934	1.03	1.18	1.03	0.956	1.05	1.04
CCCCC(CC)COC(=O)c1ccccc1C(=O)OCC(CC)CCCC (stereo not given)	1.03	0.989	0.993	0.963	0.898	0.993	1.03	0.984	0.977	0.888	0.999	0.983	0.977	1.02	1	0.892	1.07	1.1	0.985	0.965
Nc1nc(N)[nH]c(=O)n1	1.05	1.02	0.994	1.04	1	1.01	1.01	1.02	1	1.1	1.02	1.02	1.03	0.978	0.964	0.982	1.04	0.956	1.05	1.01
C1CCC(NC2CCCCC2)CC1.O=NO	0.874	0.983	0.991	0.991	0.831	0.984	0.943	0.967	1.01	1.08	0.832	0.991	0.95	0.601 (active)	1	1.06	0.985	0.93	0.936	0.753 (active)
C=CCOC(Cn1ccnc1)c1ccc(Cl)cc1Cl.O=S(=O)(O)O (stereo not given)	0.744	0.949	0.925	1	0.994	0.931	0.977	0.843	0.884	0.845	0.184 (active)	0.973	0.954	0.0325 (active)	0.925	0.962	0.881	0.985	0.951	0.89
O=C(O)COc1ccc(Cl)cc1Cl	0.866	1.03	0.979	0.996	0.986	1	0.998	1	1.02	0.988	1.02	1.01	0.991	0.943	0.947	1.08	1.05	0.958	0.988	0.982
CCOP(=S)(OCC)OP(=S)(OCC)OCC	0.981	0.986	0.953	0.993	1.02	0.956	0.988	1.01	0.986	1.02	0.985	0.968	0.979	0.928	1.04	1.23	1.04	0.98	1.02	0.984
COP(=O)(OC)OC(Br)C(Cl)(Cl)Br (stereo not given)	0.978	0.987	0.977	0.986	0.984	0.953	0.962	0.99	0.987	1.03	0.976	0.991	1.02	0.915	0.973	1.02	1.01	0.937	1.06	1.01
O=[N+]([O-])c1ccc(Oc2ccc(Cl)cc2Cl)cc1	1.09	0.959	0.971	0.973	1.09	0.99	0.931	0.972	0.97	0.998	0.988	0.99	0.983	1.07	1	0.789	0.976	0.946	0.655 (active)	0.967
Nc1c(Cl)c(F)nc(OCC(=O)O)c1Cl	0.886	1.01	0.968	1.01	0.999	0.991	0.955	0.917	1.01	0.97	0.99	0.992	1.03	0.918	0.971	1.11	1.16	1	0.972	1.01
CCCOCCN(C(=O)CCl)c1c(CC)cccc1CC	1.11	0.979	0.981	0.976	0.919	0.95	0.895	1.05	0.971	0.972	0.988	0.963	0.985	1.02	0.945	0.927	1.12	1.02	0.848	0.942
CN(C)C(CSS(=O)(=O)[O-])CSS(=O)(=O)O.[Na+]	1.01	1.02	0.998	1.03	1.03	0.98	1.13	1.01	0.943	0.999	0.987	1.03	1.01	1.5	1.11	0.952	0.984	1.05	0.979	1.03
